Screening results as filed in PubChem.
SMN2 splice enh – qHTS Assay for Enhancers of SMN2 Splice Variant Expression | HEK293 SMN2-luciferase splicing reporter, luminescence, 30-36 h | Potency, µM (series often up to 46.1 µM), usual class: activators | hit rate 2.8% among 210,000; also: nearly all actives have a fitted effect of over 55% in size
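HEK293 cells carry an SMN2 […]–luciferase reporter in which exon 7 inclusion puts luciferase in frame. Cells were plated 10-12 h before compound addition, then incubated 30-36 h at 37C. ONE-Glo luminescence was read; sodium butyrate at 4.5 mM final served as control.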
NPC1 promoter act – qHTS Assay for NPC1 Promoter Activators; AID 485313, 2010; Potency, µM (titrated, usually from 9.22 µM), hits mostly activators; hit rate 2.4% among 320,000; Huh7 NPC1 promoter luciferase reporter, 24 h; also: nearly all actives have a fitted effect of over 60% in size
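NPC1 promoter–luciferase Huh7 cells; 24 h compound; luminescence.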
Rab9 promoter act – qHTS Assay for Rab9 Promoter Activators | Huh7 Rab9 promoter-luciferase reporter, luminescence, 24 h | Potency, µM (series often up to 9.22 µM), usual class: activators | hit rate 2.8% among 320,000; also: nearly all actives have a fitted effect of over 60% in size
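Huh7 cells stably carrying a Rab9 promoter-luciferase reporter, 1500 cells per well in OP-MEM I with 10% FBS, treated with compound 24 hours at 37C. Luciferase activity read by luminescence after 10 minutes with Amplite reagent.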
FLuc counter – qHTS profiling assay for firefly luciferase inhibitor/activator using purifed enzyme and Km concentrations of substrates (counterscreen for miR-21 project). Potency, µM (doses to about 57.5 µM), usual class: inhibitors. hit rate 6.9% among 360,000. AID 588342, 2011. purified FLuc, Km substrates, luminescence inhibition; also: nearly all actives have a fitted effect of over 55% in size
Target sequence (P08659 whole entry, looked up): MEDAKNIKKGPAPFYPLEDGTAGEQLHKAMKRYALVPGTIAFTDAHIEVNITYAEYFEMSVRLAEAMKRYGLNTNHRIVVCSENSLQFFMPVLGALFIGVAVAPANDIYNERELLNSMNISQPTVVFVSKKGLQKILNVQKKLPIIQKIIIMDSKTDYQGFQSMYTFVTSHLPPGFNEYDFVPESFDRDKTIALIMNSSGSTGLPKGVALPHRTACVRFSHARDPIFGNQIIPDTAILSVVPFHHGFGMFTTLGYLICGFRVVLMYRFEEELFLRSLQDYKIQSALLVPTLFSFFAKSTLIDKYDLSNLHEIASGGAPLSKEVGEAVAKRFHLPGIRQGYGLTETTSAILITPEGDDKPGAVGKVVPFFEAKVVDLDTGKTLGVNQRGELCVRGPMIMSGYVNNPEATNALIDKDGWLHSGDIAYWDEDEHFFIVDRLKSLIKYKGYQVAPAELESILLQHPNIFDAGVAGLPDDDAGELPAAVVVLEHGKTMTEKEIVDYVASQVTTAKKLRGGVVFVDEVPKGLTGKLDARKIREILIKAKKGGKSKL
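Purified P. pyralis luciferase (10nM final) with 10uM D-luciferin and 10uM ATP (Km levels) in 50mM Tris acetate pH 7.5, 10mM Mg acetate, 0.01% Tween-20, 0.05% BSA; qHTS 6-point titration, ~60 µM downward; luminescence read.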
Luc counter – Counterscreen for Luciferase (Kinase-Glo TM) Inhibition; Luciferin 4-monooxygenase (Photuris pensylvanica), Q27757; AID 1379, 2008; Potency, µM (series often up to 38.3 µM), most hits filed as inhibitors; hit rate 0.28% among 200,000; Kinase-Glo luciferase, ATP luminescence, 8 min; also: nearly all actives have a fitted effect of over 60% in size
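Compound is pinned into ATP-containing buffer (10 uM ATP, imidazole pH 7.2, 7 mM MgCl2). Kinase-Glo luciferase reagent is then added. Light output is recorded following an 8-min room-temperature incubation.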
ELG1 genotox – qHTS screen for small molecules that induce genotoxicity in human embryonic kidney (HEK293T) cells expressing luciferase-tagged ELG1. Potency, µM (titrated, usually from 46 µM), actives largely listed as activators. AID 504466, 2011. HEK293T ELG1-luciferase reporter, luminescence, 16 h. hit rate 1.3% among 330,000; also: nearly all actives have a fitted effect of over 60% in size
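Genotoxicity was scored as increased ELG1-luciferase reporter signal, measured by ONE-Glo luminescence (30 min, room temperature). Compound or vehicle exposure of the HEK293T reporter cells lasted 16 hr at 37°C.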
A number is an active result; – = inactive; ? = inconclusive; · = no result given; [ ] = another dose, or the depositor's remark. Sampled rows, rich in hits. Any-hit rate of the full collection: about 7.4%. Calls follow the shape of the dose curve; as a rule, active = well fitted curve in the direction sought with a large enough effect; inconclusive = small, poorly fitted or top-dose-only effect, or another doubt; inactive = no such curve, though single readings can be large; an effect the other way counts as inactive or inconclusive.

SMILES	SMN2 splice enh	NPC1 promoter act	Rab9 promoter act	FLuc counter	Luc counter	ELG1 genotox
O=c1[nH]cc(CS(=O)(=O)Cc2c[nH]c(=O)[nH]c2=O)c(=O)[nH]1	–[9.22 µM]	·	·	·	–[7.66 µM]	·
CC(=O)N1CCC2(CC1)CN(C(=O)Nc1cccc(C#N)c1)C2	–	·	·	·	–	·
Clc1ccc(COn2c(-c3ccccc3)nc3ccccc32)cc1	–	–	–	–	–	–
Cc1nn(C)cc1/C=N/NC(=O)c1ccco1	·	–	?	17µM	·	–
C/C(=N\Nc1nc2ccccc2[nH]1)c1ccc(C)o1	18µM	–	?	11µM	–	?
Cc1oc(-c2cccc(C(F)(F)F)c2)nc1CN1CCOCC1	·	–	?	27µM	–	?
O=C(Oc1ccccc1)c1cc2ccccc2oc1=O	–	–	–	15µM	–	–
CCn1c(C)cc(/C=C2/SC(=S)N(CC(=O)O)C2=O)c1C	–	–	–	2.69µM	–	–
COc1ccccc1N1CCN(/N=C/c2cc(OC)c(O)c(OC)c2)CC1	–	–	–	?	–	–
Cc1sc(NC(=O)C2CCCCC2C(=O)O)c(C(N)=O)c1-c1ccccc1 (stereo not given)	–	1.6µM	3.5µM	3.4µM	–	?
Cc1[nH]c2ccccc2c1C1(O)C(=O)N(Cc2ccccc2)c2ccc(Cl)cc21 (stereo not given)	?	·	·	–	·	·
CC(=O)N1CCc2cc(CNC(=O)Nc3ccc(Br)c(C)c3)ccc21	·	·	·	–	·	·
Cc1ccc(CNC(=O)Nc2ccccc2)c(C)c1	·	2.5µM	3.2µM	2.7µM	·	18µM
O=C(O)c1ccc(N/N=C/C(Br)=C/c2ccccc2)cc1	·	0.35µM	0.32µM	0.48µM	·	?
COCCn1c(CNC(=O)c2cc([N+](=O)[O-])ccc2Cl)nc2cccnc21	·	·	·	–	·	·
O=C(O)[C@H]1CN[C@H](C(=O)O)C1	·	·	·	·	–	·
CCOC(=O)c1nn(-c2ccc(C)c(C)c2)cc1O	–	?	–	4.3µM	–	6.5µM
CCCC(=O)Nc1ccccc1C(=O)OCc1cc(=O)n2nc(C(C)C)sc2n1	·	·	·	–	·	·
CCOc1ccc(N2C(=O)c3ccccc3C2O)cc1 (stereo not given)	13µM	3.2µM	?	12µM	–	9.2µM
Cc1cc(NC(=O)CCS(=O)(=O)c2cc(Br)cc3c2N(C(=O)C2CC2)CC3)ccc1Br	–	·	·	–	·	·
COc1ccc(C(=O)c2ccc(OC)c(OC)c2)cc1OC	–	–	–	–	–	–
Cc1cccnc1NC(=O)Nc1ccc(F)cc1	–	?	?	?	–	?
COc1ccc(/C=C/C(=O)Nc2sc3c(c2C(N)=O)CCC(C)C3)cc1OC (stereo not given)	–	·	·	–	·	·
COc1ccc(-c2nc(Cn3c(SCc4ccc(F)cc4)nc4ccncc43)c(C)o2)cc1OC	–	–	–	13µM	–	–
Cc1cnc(NC(=O)c2ccco2)s1	?	?	?	21.3µM	–	?
SMILES	SMN2 splice enh	NPC1 promoter act	Rab9 promoter act	FLuc counter	Luc counter	ELG1 genotox
O=C1/C(=C/c2cccs2)CCC/C1=C\c1cccs1	·	1.3µM	3.5µM	1.9µM	·	?
O=C(COC(=O)Cc1ccccc1F)Nc1ccc2c(c1)OCCO2	–	–	–	16.9µM	–	–
COc1ccc(CCC(=O)NC2CC(=O)N(c3ccc(F)cc3)C2)cc1 (stereo not given)	·	·	·	–	·	·
Cn1nc(C(=O)Nc2ccccc2N2CCOCC2)ccc1=O	·	–	–	–	·	–
Cc1ccc(NC(=O)C2=C(O)c3sccc3N(C)S2(=O)=O)cc1	?	–	–	8.5µM	–	–
COc1ccc(-c2nc(Cn3c(SCc4ccc(F)cc4)nc4cccnc43)c(C)o2)cc1	·	·	·	11µM	·	·
CCn1c(=O)cc(OCC(=O)N2CCN(c3ccc(C)cc3)C(C)C2)c2ccccc21 (stereo not given)	–	·	·	–	·	·
CCCCOC(=O)c1ccc(NC(=O)c2csnn2)cc1	·	·	·	–	·	·
COC(=O)c1c(C)[nH]c(C(=O)OCc2ccc(F)cc2)c1C	·	3.5µM	4µM	9.5µM	·	?
COc1cccc(/C=N/NC(=O)CNC(=O)c2cccnc2)c1O	·	–	–	–	·	–
Cc1ccc(C)c(OCC(=O)Nc2ccc3c(c2)OCO3)c1C	?	–	–	?	–	–
